Most compounds without a hit are left out; they make up all but 15% or so of the library.
Pf growth 48h = inhibits P. falciparum growth in the first generation, 48 h | P. falciparum luciferase growth in erythrocytes, 48 h | Potency, µM (series often up to 28.7 µM), inactives show at the highest dose activity change, negative = inhibition, most hits filed as inhibitors | 310,000 compounds, 5.9% hits | AID 504832; note: potency is the fitted concentration of half-maximal effect; % is set by controls: 0 for no effect and ±100 for the full control effect
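Parasite viability was followed by luminescence of a genomically integrated firefly luciferase. Cultures held 0.1% parasitemia at 2% hematocrit (final), incubated under 5% CO2 at 37 C.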
HCV inhibitor = HCV inhibition; Potency, µM (series often up to 41.8 µM), without a hit: top-dose activity change, negative = inhibition, most hits filed as inhibitors; 340,000 compounds, 3.4% hits; Huh7.5.1 HCVcc-Cre infection, luciferase reporter, 44 h; note: potency is the fitted concentration of half-maximal effect; % is set by controls: 0 for no effect and ±100 for the full control effect
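1,000 cells/well; 4 h culture; + compound; + HCVcc-Cre (~0.5 moi); 44 h; luciferase substrate, RT 15 min; read 15 sec.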
Sm TGR block = blocks Schistosoma mansoni thioredoxin glutathione reductase | Q962Y6 | purified TGR, DTNB reduction, TNB absorbance 405 nm | Potency, µM (highest dose often 114 µM), for inactives: at the highest dose activity change, negative = inhibition, usual class: inhibitors | 360,000 compounds, 3% hits; note: potency is the fitted concentration of half-maximal effect; % is set by controls: 0 for no effect and ±100 for the full control effect; nearly all actives have a fitted effect of over 60% in size
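First, TGR (20 nM dispensed) and NADPH were mixed with compound. Second, a 15 min room-temperature incubation followed. Third, further NADPH and then DTNB were added to start the reaction. Finally, TNB absorbance was monitored kinetically.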
HCMV antiviral = inhibitors of human cytomegalovirus; activity change, negative = inhibition, % at 57.5 µM; HFF cells, HCMV-luciferase reporter, 72 h; hits give low values; 410,000 compounds, 4.5% hits; in the data active = activity change below about -60%; inconclusive = no clear call, values can overlap the other calls; inactive = above about -39%; note: % is set by controls: 0 for no effect and ±100 for the full control effect
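Luciferase read-out from HCMV-luciferase-infected HFFs (MOI 1 PFU/cell) 72 h post infection at 37C; compounds added after 16 h cell attachment; activity normalized between buffer-only basal and Salinomycin (10uM) inhibitor controls.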
SARS PLP yeast = blocks SARS-CoV papain-like protease in a yeast assay | Potency, µM (doses to about 32.9 µM), for the others: top-dose activity, positive = growth rescue, most hits filed as activators | 330,000 compounds, 0.19% hits | S. cerevisiae expressing SARS-CoV PLpro, growth rescue; calls by dose curve; note: potency is the fitted concentration of half-maximal effect; 0% is about no effect; nearly all actives have a fitted effect of over 55% in size
Pf growth 96h = P. falciparum growth inhibition at 96 hours; P. falciparum luciferase reporter growth, 96 h; Potency, µM (doses to about 28.7 µM), inactives show top-dose activity change, negative = inhibition, actives largely listed as inhibitors; 320,000 compounds, 6.9% hits; note: potency is the fitted concentration of half-maximal effect; % is set by controls: 0 for no effect and ±100 for the full control effect
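Luminescence readout: decreased luciferase signal marks inhibited growth of reporter-expressing P. falciparum in infected red cells (2% hematocrit, 0.05% parasitemia final), exposed to compound two generations (96 h, 37 C, 5% CO2).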
Starred values were filed as active, the others as inactive; u = inconclusive; x = no result given. Unless noted, calls come from the whole dose curve; as a rule, active = well fitted curve in the direction sought with a large enough effect; inconclusive = small, poorly fitted or top-dose-only effect, or another doubt; inactive = no such curve, though single readings can be large; an effect the other way counts as inactive or inconclusive.

SMILES | Pf growth 48h | HCV inhibitor | Sm TGR block | HCMV antiviral | SARS PLP yeast | Pf growth 96h
COC(C[C@@H](O)CC(=O)[C@@H](C)OCc1ccccc1)OC | 61% | 35% | 1% | -4 | -1% | 43%
CN(c1ccccc1)S(=O)(=O)c1ccc(Cl)c(C(=O)OCC(=O)c2c(N)n(C)c(=O)n(C)c2=O)c1 | x | u | x | -11 | x | x
O=[N+]([O-])c1cc(S(=O)(=O)C(F)(F)F)ccc1Sc1nc2ccccc2s1 | u | -19% | 14µM* | 99 | -32% | 9.3µM*
COCCN(C(=O)CC1C(=O)NCCN1Cc1ccc(-c2ccccc2)cc1)C(C)C (stereo unspecified) | -39% | 9% | 40µM* | -23 | 0% | 10%
FC(F)(F)c1cc(-c2ccc3c(c2)OCO3)nc(NCc2ccco2)n1 | 17% | 6.3µM* | -11% | 26 | -6% | 3%
CCn1cc(C(=O)NCc2cccc(C(F)(F)F)c2)c(=O)c2ccc(C)nc21 | 20% | 9% | -13% | -69* | 1% | 25%
CC1(C(=O)NS(=O)(=O)c2ccc(Cl)cc2)CCN1C(=O)C1CC1 (stereo unspecified) | x | x | x | -12 | x | x
CCOC(=O)CSc1cc(=O)n(CC)c2ccccc12 | 9% | -8% | 7% | -3 | 1% | 10µM*
NC(=O)c1nn2c(C(F)(F)F)cc(-c3ccccc3)nc2c1Br | 9% | 0.89µM* | -7% | -10 | x | u
Cc1nn(-c2ccccc2)c2sc(C(=O)C(C#N)c3ccccn3)cc12 (stereo unspecified) | 26% | x | -14% | x | 11% | 48%
C=Cc1ccc(Cn2c(C(=O)O)c(CNCCc3ccccc3)c3ccc(C)cc32)cc1 | x | x | -10% | -90* | x | x
Cc1ccc(-c2cc(=O)c3cc(Cl)ccc3[nH]2)cc1 | 122% | x | -7% | x | -1% | 19%
CC(Sc1nnc(-c2cccs2)n1Cc1ccccc1)C(=O)NCc1ccc2c(c1)OCO2 (stereo unspecified) | x | -4% | -33% | 2 | 0% | 8.3µM*
CCC(C)[C@H]1CNC(=S)N1CCc1cccc2ccccc12 (stereo partly specified) | -14% | u | 22% | 21 | -8% | u
Cc1ccc(C)c(N2CCN(C(=O)CCC(=O)N3CCOc4ccc(Cl)cc43)CC2)c1 | u | 10µM* | 23% | -80* | -24% | 4.1µM*
CCCCN1CC[C@@H]2C=CC[C@H](C(=O)OC)[C@@H]2C1=O | x | 25% | x | -12 | 19% | x
Cc1ccc(S(=O)(=O)N2CCC(=O)N(C(COCc3ccccc3)Cc3ccccc3)CC2)cc1 (stereo unspecified) | 10µM* | -8% | -5% | -9 | 3% | 10µM*
Cc1ccc(NC(=O)CN2C(=O)S/C(=C\c3ccc(C(=O)O)cc3)C2=O)cc1 | 9% | 4% | -7% | 9 | u | 15µM*
CCOC(=O)c1c(NC(=O)c2ccc(S(=O)(=O)N(CC(C)C)CC(C)C)cc2)sc2c1CCN(C(=O)OCC)C2 | x | x | -2% | -20 | x | x
CC1(C)CC(=O)C=C(c2ccc(-c3ccccc3)cc2)C1 | 70% | -10% | -10% | 46 | 0% | -5%
CCOC(=O)C1=C(C)N(c2ccc(C)c(C)c2)C(=O)/C1=C\c1ccco1 | 1% | u | 0% | 5 | 3% | u
COc1cc(NC(=O)C2CC(c3cccc(OC)c3OC)=NO2)cc(OC)c1OC (stereo unspecified) | 0% | 1.1µM* | -8% | x | 0% | -17%
CC(=O)N1CCN(c2ccc(NCc3ccc(-c4ccc(Br)cc4)o3)cc2)CC1 | x | x | x | -80* | -3% | x
COc1ccc(NC(=O)C#Cc2ccccc2)cc1 | -13% | -29% | -35% | u | -15% | u
COCCNC(=S)N/N=C/c1ccc([N+](=O)[O-])cc1 | 4% | 2% | -2% | 18 | 1% | 40%
SMILES | Pf growth 48h | HCV inhibitor | Sm TGR block | HCMV antiviral | SARS PLP yeast | Pf growth 96h
Cc1cccc(Nc2ccccc2C(=O)OCC(=O)NCc2ccco2)c1C | u | -16% | -25% | -1 | -6% | 12µM*
O=Cc1cn(Cc2cccc(F)c2)c2ccccc12 | -2% | 5% | 22% | 2 | 18% | 19%
COC(=O)C1=C(C)OC(N)=C(C#N)C12C(=O)Nc1ccccc12 (stereo unspecified) | 33% | 6% | 8% | 23 | 1% | 3%
CSc1sc(C(=O)OC(C)C)c2c1C(=O)CC(C)(C)C2 | 7.4µM* | -16% | 1% | 30 | 0% | u
CCN(C(=O)CSc1ccc(S(=O)(=O)N2CCOCC2)cn1)c1ccccc1 | u | -8% | -14% | 0 | -2% | u
COc1ccc(S(=O)(=O)Nc2cc(C)on2)cc1 | 24% | 5% | -5% | 20 | 0% | 4%
COc1cccc(C(O)c2nc(/C=C/c3ccc(C(F)(F)F)cc3)cs2)c1 (stereo unspecified) | x | x | x | -62* | x | x
CCCCN1C(=O)C(=O)NC[C@@H]1Cc1ccc(O)cc1 | x | x | x | 14 | x | x
O=S(Cc1ccc(Cl)cc1)CC(O)(c1ccccc1)c1ccccc1 (stereo unspecified) | -2% | 17% | 0% | 28 | -4% | 0%
O=C1NC2C3CC(c4ccccc43)C12 (stereo unspecified) | x | x | x | -70* | x | x
CCOC(=O)C1CCCN(C(=O)c2cc(S(=O)(=O)N3CCCCC3)ccc2C)C1 (stereo unspecified) | 8.3µM* | u | 6% | -35 | -1% | u
CC(=O)COc1ccc2c(c1C)O/C(=C\c1ccco1)C2=O | 69% | u | 20µM* | 54 | 5% | 58%
COc1ccc(NC(=O)CCSc2nc(-c3ccco3)cc(C(F)(F)F)n2)cc1 | x | x | 0% | -8 | x | x
CCOC(=O)C1CCCN(c2cc(C)nc3c(-c4ccccc4OC)c(C)nn23)C1 (stereo unspecified) | x | x | 10% | 1 | x | x
O=[N+]([O-])c1ccc(N2CCN(S(=O)(=O)c3ccc(Cl)cc3)CC2)cc1NCC1CCCO1 (stereo unspecified) | -9% | x | 1% | 30 | 3% | 6%
O=C(C1CCN(S(=O)(=O)c2ccccc2)CC1)N1CCN(Cc2ccc3c(c2)OCO3)CC1 | -9% | x | -5% | -7 | u | -26%
O=C(NNC(=O)[C@H]1CC=CC[C@H]1C(=O)O)c1ccc(Cl)cc1Cl | 0% | 0% | 12% | u | 2% | 45%
